Hits are enriched below; roughly 22% of the tested compounds scored in any of these assays.
Pf growth 48h = Primary qHTS for delayed death inhibitors of the malarial parasite plastid, 48 hour incubation | P. falciparum luciferase growth in erythrocytes, 48 h | hit rate 5.9% among 310,000 | Potency, µM (series often up to 28.7 µM), inactives show top-dose activity change, negative = inhibition, usual class: inhibitors; also: potency is read from the fitted curve at half-maximal effect; % is scaled to controls: 0 for no effect and ±100 for the full control effect
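Compounds are pin-transferred into medium, infected erythrocytes (2% hematocrit, 0.1% parasitemia final) are added, and plates sit one parasite generation at 37 C in 5% CO2. Detection reagent is then added and luminescence measured.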
CHX counter = Cycloheximide Counterscreen for Small Molecule Inhibitors of Shiga Toxin. cell reporter, cycloheximide protein synthesis inhibition counterscreen. max response, %. hit rate 12% among 300,000. AID 2314, 2010; in the data active = max response mostly above about 13%, no sharp cut-off; inactive = mostly below about 14%; also: read at 38.3 µM for the half of the compounds with a filed dose; 0% is about no effect
Pf growth 96h = Primary qHTS for delayed death inhibitors of the malarial parasite plastid, 96 hour incubation; P. falciparum luciferase reporter growth, 96 h; hit rate 6.9% among 320,000; AID 504834, 2011; Potency, µM (doses to about 28.7 µM), without a hit: top-dose activity change, negative = inhibition, hits mostly inhibitors; also: potency is read from the fitted curve at half-maximal effect; % is scaled to controls: 0 for no effect and ±100 for the full control effect
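Two parasite generations (96 h, 37 C, 5% CO2) of compound exposure in infected erythrocytes (0.05% parasitemia, 2% hematocrit). Luciferase-reporter P. falciparum; decreased luminescence indicates inhibited growth, aimed at apicoplast-acting delayed death.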
Shiga toxin inh = A qHTS for Small Molecule Inhibitors of Shiga Toxin | Vero cells, Shiga toxin protein synthesis inhibition reporter | inhibition, % at 38.7 µM | hit rate 9.2% among 290,000 | AID 2315, 2010; in the data active = inhibition mostly above about 28%, no sharp cut-off; inactive = mostly below about 43%; also: 0% is about no effect
LmPK inh = qHTS Assay for Inhibitors of Leishmania Mexicana Pyruvate Kinase (LmPK); Q27686; purified LmPK, Kinase-Glo ATP luminescence, 1 h; Potency, µM (highest dose often 57.5 µM), for the others: at the top dose activity change, negative = inhibition, most hits filed as inhibitors; hit rate 0.37% among 290,000; AID 1721, 2009; also: potency is read from the fitted curve at half-maximal effect; % is scaled to controls: 0 for no effect and ±100 for the full control effect
Target sequence (Q27686 whole entry, looked up): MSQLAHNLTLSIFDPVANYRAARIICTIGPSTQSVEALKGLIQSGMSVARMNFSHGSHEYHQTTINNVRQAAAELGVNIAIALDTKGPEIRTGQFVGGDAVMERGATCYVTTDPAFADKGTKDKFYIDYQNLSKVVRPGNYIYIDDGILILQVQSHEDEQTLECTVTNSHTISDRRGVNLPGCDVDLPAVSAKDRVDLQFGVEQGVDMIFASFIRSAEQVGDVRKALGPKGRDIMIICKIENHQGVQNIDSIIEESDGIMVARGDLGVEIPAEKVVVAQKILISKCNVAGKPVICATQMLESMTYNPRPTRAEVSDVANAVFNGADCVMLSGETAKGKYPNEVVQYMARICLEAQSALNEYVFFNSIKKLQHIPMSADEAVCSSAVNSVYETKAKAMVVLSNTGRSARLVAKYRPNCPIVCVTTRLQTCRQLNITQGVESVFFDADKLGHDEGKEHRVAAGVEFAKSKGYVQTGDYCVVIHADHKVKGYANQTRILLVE
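0.1 nM LmPK, 0.5 mM PEP, 0.1 mM ADP; 50 mM imidazole pH 7.2, 7 mM MgCl2, 50 mM KCl; 1 h RT. Kinase-Glo luminescence readout, normalized to no-enzyme (full inhibition) and uninhibited wells.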
Active calls of the source: *; [ ] = remark or other dose. Unless noted, calls follow the shape of the dose curve; as a rule, active = well fitted inhibition curve with a large enough effect; inconclusive = small, poorly fitted or top-dose-only effect, or another doubt; inactive = no such curve, though single readings can be large or run the other way.

Screening Cc1cc(C)nc(NN=C2CCCC2)n1 returned Pf growth 48h 12µM*, CHX counter 5, Pf growth 96h inconclusive, Shiga toxin inh 12 and LmPK inh -3%.
Screening COC(=O)C1=C(C)N(Cc2ccccc2)C(=NCC(C)C)N[C@H]1c1ccccc1 returned Pf growth 48h inconclusive, CHX counter -3, Pf growth 96h 8.3µM*, Shiga toxin inh -4 and LmPK inh -6%.
`O=C(OCCc1cc2ccccc2c(=O)o1)c1cccc(Br)c1` gave Pf growth 48h inconclusive and Pf growth 96h 21%.
Screening Cc1nc(NCCc2ccccc2)c(C#N)c(C)c1[N+](=O)[O-] returned Pf growth 48h inconclusive, CHX counter 6, Pf growth 96h inconclusive, Shiga toxin inh 2 and LmPK inh -1%.
COCC(=O)n1nc(-c2ccccc2)nc1NCc1ccc(F)cc1 was read as Pf growth 48h inconclusive, CHX counter 15, Shiga toxin inh 47* and LmPK inh 3%.
Screening COC1CCCN(C(=O)c2ccc3nc(Cc4cccc(Cl)c4)oc3c2)C1 (configuration not stated) returned Pf growth 48h 40%, CHX counter 17, Pf growth 96h inconclusive, Shiga toxin inh 49* and LmPK inh 0%.
`COc1cc([C@@H]2CC=C(C(=O)O)[C@H](c3cccc(Cl)c3)N2S(=O)(=O)c2ccc(C)cc2)cc(OC)c1OC` gave Pf growth 48h inconclusive and Pf growth 96h 13µM*.
`Oc1oc(-c2cccc3ccccc23)nc1/C=N/c1nccs1` gave Pf growth 48h 14%, CHX counter 2, Pf growth 96h -3%, Shiga toxin inh 19 and LmPK inh 3%.
Screening Cc1csc(SCCN2C(=O)c3ccccc3C2=O)n1 returned Pf growth 48h 43%, CHX counter 40*, Pf growth 96h inconclusive, Shiga toxin inh 102* and LmPK inh -4%.
Screening CCCC1C(=O)Nc2ccccc2N1C(=O)c1cccc(C)c1 (configuration not stated) returned Pf growth 48h -14%, CHX counter -2, Pf growth 96h -32%, Shiga toxin inh -7 and LmPK inh 0%.
`CCOc1ccc(NC(=O)c2cccc(NC(=O)c3ccccc3)c2)cc1` gave Pf growth 48h inconclusive, CHX counter 17*, Pf growth 96h inconclusive, Shiga toxin inh 53* and LmPK inh -3%.
`COc1ccccc1C(=O)Oc1ccc(C(C)C)cc1` gave CHX counter 35*, Pf growth 96h 35%, Shiga toxin inh 84* and LmPK inh -4%.
For O=C1CN(C(=O)c2cccc([N+](=O)[O-])c2)CC(=O)N1 the results were Pf growth 48h 18%, CHX counter -1, Pf growth 96h inconclusive and LmPK inh 10%.
Screening CC(C)CN(C(=O)C1CCCO1)c1c(N)n(CC(C)C)c(=O)[nH]c1=O (configuration not stated) returned Pf growth 48h -3% and Pf growth 96h 46%.
`O=C(CC12CC3CC(CC(C3)C1)C2)N/N=C\c1ccc[nH]1` gave Pf growth 48h -14%, CHX counter 5, Pf growth 96h inconclusive, Shiga toxin inh -1 and LmPK inh 1%.
COC(=O)c1ccc2c(=O)[nH]c(COC(=O)c3c(-c4ccccc4)noc3C)nc2c1 was read as Pf growth 48h -26% and Pf growth 96h inconclusive.
Screening C/C(=N\NC(=O)c1cc(O)cc(O)c1)c1ccc(NC(=O)Cc2ccccc2)cc1 returned Pf growth 48h 37%, CHX counter 22*, Pf growth 96h -12%, Shiga toxin inh 70* and LmPK inh 23%.
For CCCCOC(=O)c1nc[nH]c1C(=O)OCCCC the results were Pf growth 48h 1%, CHX counter 3, Pf growth 96h 10%, Shiga toxin inh -4 and LmPK inh -1%.
Screening O=C(CC12CC3CC(CC(C3)C1)C2)N/N=C/c1ccc([N+](=O)[O-])o1 returned Pf growth 48h 5.2µM*, CHX counter -7, Pf growth 96h 71%, Shiga toxin inh 28 and LmPK inh 2%.
Screening CC(=O)Nc1cccc(NC(=O)COc2ccccc2C)c1 returned Pf growth 48h 39%, CHX counter 20*, Pf growth 96h inconclusive, Shiga toxin inh 33* and LmPK inh -2%.
`Cc1ccc(-c2noc(/C=C/c3ccccc3)n2)cc1` gave Pf growth 48h 125%, CHX counter 19*, Pf growth 96h 178%, Shiga toxin inh 37 and LmPK inh 1%.
`COc1ccc(NC(=O)c2ccco2)cc1NC(=O)c1ccccc1[N+](=O)[O-]` gave Pf growth 48h 24%, CHX counter -5, Pf growth 96h 17%, Shiga toxin inh -2 and LmPK inh -13%.
Screening NC(=O)c1c(NC(=O)c2ccc([N+](=O)[O-])o2)sc2c1CCCC2 returned Pf growth 48h -56%, CHX counter 10, Pf growth 96h 33%, Shiga toxin inh 13 and LmPK inh -4%.
For Cc1ccc(S(=O)(=O)N2CCC(C(=O)NC3CC(C)(C)NC(C)(C)C3)CC2)cc1C the results were Pf growth 48h -28%, CHX counter -2, Pf growth 96h -6%, Shiga toxin inh 4 and LmPK inh -6%.
COc1ccccc1/C=C/C(=O)Nc1cccnc1 was read as Pf growth 48h 39%, CHX counter 37*, Pf growth 96h inconclusive, Shiga toxin inh 156* and LmPK inh 2%.
`COc1cc(C2=NOC(C(=O)N3CCCc4ccccc43)C2)cc(OC)c1OC` (configuration not stated) gave Pf growth 48h -18%, CHX counter -4, Pf growth 96h 12%, Shiga toxin inh 1 and LmPK inh 1%.
`COc1ccc(N(C(=O)c2snc(C(N)=O)c2N)C(C(=O)NC2CCCC2)c2ccco2)cc1` (configuration not stated) gave Pf growth 48h inconclusive, CHX counter -6, Pf growth 96h -25%, Shiga toxin inh -14 and LmPK inh 0%.
`CCCNNC(=O)C(O)(c1ccccc1)c1ccccc1` gave Pf growth 48h -1%, CHX counter -1, Pf growth 96h 10µM*, Shiga toxin inh -9 and LmPK inh 3%.
Screening COCCCNC(=O)c1ccc2c(c1)OCO2 returned Pf growth 48h 68%, CHX counter 23*, Shiga toxin inh active and LmPK inh -2%.
`Cc1nc(CN2CCN(C(=O)c3ccc(C(C)(C)C)cc3)CC2)cs1` gave CHX counter 12, Pf growth 96h 12µM*, Shiga toxin inh 30 and LmPK inh 5%.
For CC(=O)[C@H]1CC[C@H]2[C@@H]3C=CC4=CC(=O)CC[C@@]4(C)[C@H]3CC[C@]12C the results were Pf growth 48h -12%[12.8 µM] and Pf growth 96h -20%[12.8 µM].
